# High-throughput results from PubChem.
# HP1b binding inh = HTS for Inhibitors of HP1-beta Chromodomain Interactions with Methylated Histone Tails. 390,000 tested, 0.56% active. AlphaScreen HP1-beta / biotin-H3K9me3 peptide binding. Chromobox protein homolog 1 (Homo sapiens), P83916. AID 540317, 2011. Potency, µM (doses to about 114 µM), for inactives: at the top dose activity change, negative = inhibition, most hits filed as inhibitors; also: potency is read from the fitted curve at half-maximal effect; nearly all actives have a fitted effect of over 70% in size
#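 AlphaScreen: HP1-beta (50 nM) preformed 30 min with biotin-H3(1-18)K9me3 peptide (50 nM) in PBS pH 7.4, 0.01% Tween-20. Compound added for 30 min at RT, then streptavidin donor/nickel chelate acceptor beads (10 ug/mL) for 30 min.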
# G9a inh = qHTS Assay for Inhibitors of Histone Lysine Methyltransferase G9a. AID 504332, 2011. G9a H3K9 monomethylation, AlphaScreen, 2 h. 350,000 tested, 8.8% active. Potency, µM (doses to about 102 µM), inactives show at the highest dose activity, negative = inhibition, hits mostly inhibitors; also: potency is read from the fitted curve at half-maximal effect; % is scaled to controls: 0 for no effect and ±100 for the full control effect; nearly all actives have a fitted effect of over 75% in size
#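 Enzyme 20 nM + cpd, 15 min RT; add b-H3K9 pep 500 nM / SAM 20 uM; 2 h RT; anti-H3K9me1 Ab 0.5 ug/mL + SA donor / anti-rabbit acceptor beads 20 ug/mL each, 10 min; AlphaScreen read.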
# BAZ2B block = qHTS Assay for Inhibitors of BAZ2B. Potency, µM (titrated, usually from 114 µM), inactives show at the highest dose activity change, negative = inhibition, most hits filed as inhibitors. 360,000 tested, 4.4% active. Bromodomain adjacent to zinc finger domain protein 2B (Homo sapiens), Q9UIF8. AID 504333, 2011. AlphaScreen BAZ2B-H3K14Ac peptide displacement; also: potency is read from the fitted curve at half-maximal effect; % is scaled to controls: 0 for no effect and ±100 for the full control effect; nearly all actives have a fitted effect of over 60% in size
#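 In this displacement format the biotinylated H3(5-23) peptide acetylated at Lys14 serves as ligand at 50 nM, with BAZ2B at 50 nM in PBS pH 7.4 containing 0.01% Tween-20. Donor and acceptor beads are 10 ug/mL final.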
# JMJD2A Tudor = qHTS Assay for Inhibitors of JMJD2A-Tudor Domain; AlphaScreen JMJD2A-Tudor / H3K4me3 peptide binding; AID 504339, 2011; Lysine-specific demethylase 4A (Homo sapiens), O75164; Potency, µM (titrated, usually from 114 µM), inactives show at the highest dose activity change, negative = inhibition, hits mostly inhibitors; 390,000 tested, 4.4% active; also: potency is read from the fitted curve at half-maximal effect; % is scaled to controls: 0 for no effect and ±100 for the full control effect; nearly all actives have a fitted effect of over 50% in size
# PI5P4Ka inh = qHTS for Inhibitors of phosphatidylinositol 5-phosphate 4-kinase (PI5P4K); PI5P4Kalpha enzyme, ADP-Glo luminescence, 60 min; stronger effect = lower value; Phosphatidylinositol 5-phosphate 4-kinase type-2 alpha (Homo sapiens), P48426; max response, %; AID 652105, 2013; 330,000 tested, 1.2% active; active = max response of -50% or lower; inconclusive = between -30% and -50%; inactive = -30% or higher; also: value at the top dose of about 77 µM; % is scaled to controls: 0 for no effect and ±100 for the full control effect
#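 Single end-point luminescence (ADP-Glo) quantified ADP from PI5P4Kalpha turnover; ATP 5 microM final, 1 h at RT, 0.1% CHAPS and 0.28 mM EGTA in HEPES pH 7.4.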
# L3MBTL1 block = qHTS Assay for the Inhibitors of L3MBTL1. 230,000 tested, 0.66% active. AID 485360, 2010. AlphaScreen L3MBTL1–H3K9me1 peptide binding. Potency, µM (series often up to 57.1 µM), without a hit: top-dose activity, negative = inhibition, hits mostly inhibitors. Lethal(3)malignant brain tumor-like protein 1 (Homo sapiens), Q9Y468; also: potency is read from the fitted curve at half-maximal effect; % is scaled to controls: 0 for no effect and ±100 for the full control effect; nearly all actives have a fitted effect of over 60% in size
#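 L3MBTL1 50 nM + b-AHA-H3(1-15)K9me1 75 nM, 30 min RT; compound added, 30 min RT; streptavidin donor/Ni-chelate acceptor beads 10 ug/mL each final, 30 min RT dark; AlphaScreen read.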
# * = called active by the depositor; ? = inconclusive; · = no result given; ! = a repeat was not active; [ ] = remark or other dose. This is a sample that favours compounds with a hit; in the whole collection about 11% have one here. Unless noted, calls follow the shape of the dose curve; as a rule, active = well fitted inhibition curve with a large enough effect; inconclusive = small, poorly fitted or top-dose-only effect; inactive = no such curve, though single readings can be large or run the other way.
SMILES,HP1b binding inh,G9a inh,BAZ2B block,JMJD2A Tudor,PI5P4Ka inh,L3MBTL1 block
COc1ncc2nc(-c3cn(C)c4ccccc34)c(=O)n(C[C@H]3CCCO3)c2n1,·,17.6%[0.501 µM],·,·,·,·
Cc1ccc(CN2CCNC(=O)C2CC(=O)NCc2cc(C)n(C)n2)cc1 (centres undefined),43.3%,79.4µM*,-20.3%,-10.4%,-3.0,·
COc1ccc(CNc2ccnc(-c3c(C)noc3C)n2)c(OC)c1,·,-3.1%[0.501 µM],·,·,·,·
COc1ccc(CCNCC(C)c2ccccc2)cc1 (centres undefined),-38.1%,44.7µM*,?,7.94µM*,-10.1,·
COc1ccc(OC)c(-n2c(=S)[nH]c3cc(C(=O)NCCCN4CCCC4=O)ccc3c2=O)c1,·,28.2µM*,-34.2%,·,·,2.4%
COc1ccc(OCCCNCCc2ccccc2)cc1,27.2%,3.8%[12.7 µM],-24.7%,-9.7%,-2.9,0.3%
CC(C)(C)OC(=O)N[C@@H](Cc1ccccc1)c1nnc(S(=O)(=O)Cc2ccccc2)o1,·,11.2µM*,-28.4%,·,·,-0.9%
O=C1CCCN1CCCNC(=S)Nc1ccccc1,55.8%,·,2.4%,6.7%[57.1 µM],8.5,11.9%
O=C(Nc1ccc(Cl)c(S(=O)(=O)N2CCCCC2)c1)c1ccncc1,12.3%,56.2µM*,1.4%,-12.4%,-0.2,-10.1%
COc1ccc(CNC(=O)CCCc2cn(C)c3ccccc23)c(OC)c1,-7.2%,-26.3%[59 µM],?,?,·,·
O=C1CC(=O)NC(SCC(=O)Nc2ccccc2[N+](=O)[O-])=N1,?,25.1µM*,39.8µM*,35.5µM*,?,·
CCOc1ccc(N=C/C=C/c2ccccc2)c(O)c1,?,50.1µM*,35.5µM*,56.2µM*,-21.3,-11.8%
S=c1[nH]nc(Cc2cccs2)n1-c1cccc2ccccc12,6.8%,1.78µM*,-33.5%,39.8µM*,-9.6,0.6%
N#Cc1nc(Nc2cccc(Br)c2)nc(NC2CCCC2)n1,·,·,·,-16.4%,·,·
COc1ccc(CNC(=O)[C@H](Cc2ccccc2)NC(=O)C2CCNCC2)cc1,35.9%,50.1µM*,-4.1%,-6.2%,3.4,·
CCc1ccc(-c2nn(-c3cc(Cl)ccc3[N+](=O)[O-])c(=O)c3ccccc23)cc1,28.3%,?,-10.6%,-9.3%,8.2,-0.1%
CCOC(=O)/C(C#N)=N/Nc1ccc(S(=O)(=O)N2CCc3ccccc32)cc1,?,?,?,?,1.1,-14.7%
Nc1ccc2c(c1)-c1ccccc1S(=O)(=O)N2,-5.9%,31.6µM*,?,?,?,?
O=C1c2[nH]nc(-c3ccccc3O)c2C(c2ccc(F)cc2)N1Cc1ccco1 (centres undefined),-13.6%,-24.8%[12.7 µM],?,?,·,·
CC(C)c1ccc(Nc2nc3ccc(C(=O)c4ccccc4)cc3n3cnnc23)cc1,-9.8%,-15.6%[59 µM],-24.9%,-13.4%,·,·
CCOc1ccc(CNC(=O)c2ccc3c(c2)c(C)c(C)n3C)cc1,-10.6%,-48.2%[59 µM],39.8µM*,?,·,·
COc1ccc(C(=O)NNC(=S)NC(=O)c2ccc(OC)cc2)cc1,54.4%,·,2.4%,-22.1%,-0.4,3.5%
C=CCOc1ccccc1CNc1ccc2c(c1)OCCO2,?,8.91µM*,70.8µM*,50.1µM*,-24.9,·
O=C(NC(=S)N(Cc1ccccc1)c1ccccn1)C1CCCCC1,27.7%,28.2µM*,-4.7%,-6.4%,-7.1,-3.4%
